PubChem BioAssay AID2283179 (EPA ToxCast)
Results filed as inconclusive are left out. Active and inactive are the calls of the source. Rule for the calls: active = hit-call score of the fitted dose curve at least 0.9, where 1 is the maximum; inconclusive = response in the unintended direction; inactive = score below 0.9.

Target: human Microtubule Affinity Regulating Kinase 1 (MARK1), MARK1 (gene 4139) (UniProt Q9P0L2)
Test: NVS_ENZ_hMARK1: NovaScreen (NVS) Enzymatic Assay for human Microtubule Affinity Regulating Kinase 1 (MARK1)
Description: NVS_ENZ_hMARK1 is a biochemical, single-readout assay that uses extracted gene-proteins in a cell-free assay. Measurements were taken 1 hour after chemical dosing in a 384-well plate.NVS_ENZ_hMARK1 is one of one assay component(s) measured or calculated from the NVS_ENZ_hMARK1 assay. It is designed to make measurements of enzyme activity, a form of enzyme reporter, as detected with fluorescence intensity signals by Fluorescence and electrophoretic mobility shift technology.Data from the assay component NVS_ENZ_hMARK1 was analyzed into 1 assay endpoint. This assay endpoint, NVS_ENZ_hMARK1, was analyzed in the positive analysis fitting direction relative to DMSO as the negative control and baseline of activity. Using a type of enzyme reporter, loss-of-signal activity can be used to understand changes in the enzymatic activity as they relate to the gene MARK1. Furthermore, this assay endpoint can be referred to as a primary readout, because this assay has produced multiple assay endpoints where this one serves a enzymatic activity function. To generalize the intended target to other relatable targets, this assay endpoint is annotated to the kinase intended target family, where the subfamily is serine/threonine kinase.
Binding assays used specific radioligands (tritiated, iodinated) with non-radioactive competitive displacement ligands in agonist or antagonist protocols (as indicated) and various reference compounds and inhibitors to titrate specific binding to receptors and transporters. Most enzyme assays (CYPs, kinases, phosphatases, proteases, HDACs) used recombinant protein and specific substrates (fluorescence mostly, some colorimetric and radioactive) and inhibitors, followed by a biochemical separation of substrate and product. All assays for the biochemical HTS were initially run in duplicate at a single concentration (10 uM for CYP450 assays and 25 uM for all others). Assay-chemical combinations meeting a pre-defined threshold (e.g., 30% inhibition and other criteria defined below) were then run in singleton concentration-response format with maximum concentration of 20 uM for CYPs and 50 uM for all others. Each assay was run with positive and negative controls, and concurrent controls on every plate. The follow-up (secondary) screen tested active chemical-pairs in concentration series, as well as a few additional assays not tested in the primary screen, some selected negative inactives, and several cases re-run in the concentration series for confirmatory purposes.

human Microtubule Affinity Regulating Kinase 1 (MARK1), MARK1 (gene 4139), sequence (Q9P0L2 whole entry, looked up): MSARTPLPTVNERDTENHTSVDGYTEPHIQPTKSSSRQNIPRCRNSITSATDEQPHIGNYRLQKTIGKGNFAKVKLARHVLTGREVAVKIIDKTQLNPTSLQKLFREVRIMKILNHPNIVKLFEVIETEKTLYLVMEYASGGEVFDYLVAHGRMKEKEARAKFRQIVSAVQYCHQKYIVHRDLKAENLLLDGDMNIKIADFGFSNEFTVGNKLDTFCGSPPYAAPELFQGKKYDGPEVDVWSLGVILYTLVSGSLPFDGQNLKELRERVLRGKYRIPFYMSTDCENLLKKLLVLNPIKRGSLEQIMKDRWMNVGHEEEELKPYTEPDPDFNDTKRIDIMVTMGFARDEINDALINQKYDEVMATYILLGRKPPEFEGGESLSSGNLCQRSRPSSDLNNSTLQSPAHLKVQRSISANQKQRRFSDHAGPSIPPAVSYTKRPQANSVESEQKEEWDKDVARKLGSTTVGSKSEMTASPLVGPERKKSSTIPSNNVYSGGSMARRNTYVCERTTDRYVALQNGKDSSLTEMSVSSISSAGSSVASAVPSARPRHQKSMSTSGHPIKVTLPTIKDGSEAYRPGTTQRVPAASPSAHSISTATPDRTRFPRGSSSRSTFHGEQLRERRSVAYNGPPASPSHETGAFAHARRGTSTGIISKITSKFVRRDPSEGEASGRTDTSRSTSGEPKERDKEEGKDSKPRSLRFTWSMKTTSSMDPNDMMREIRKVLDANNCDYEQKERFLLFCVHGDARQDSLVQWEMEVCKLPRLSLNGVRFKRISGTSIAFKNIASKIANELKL

SMILES	outcome	AC50
O=C(Nc1ccc([N+](=O)[O-])cc1Cl)c1cc(Cl)ccc1O	inactive	
S=C(S)NCCNC(=S)S.[Mn+2].[S-]C([S-])=NCCN=C([S-])[S-].[Zn+2]		1.38 µM (active)
O=C(O)C1(C(=O)Nc2ccc(Cl)cc2Cl)CC1		7.85 µM (active)
S=C([S-])NCCNC(=S)[S-].[Mn+2]		0.406 µM (active)
